Screening results deposited in PubChem BioAssay by National Center for Advancing Translational Sciences (NCATS).
In the library only some 7.1% were active in any assay of this set; here they are far more common.
ATXN2 expr inh: reduces ATXN2 reporter expression in HEK-293 cells; HEK-293 ATXN2-luciferase reporter, luminescence, 24 h; Potency, µM (highest dose often 57 µM), without a hit: at the top dose activity change, negative = inhibition, usual class: inhibitors; 360,000 compounds, 0.72% hits; further: potency means the concentration at half of the fitted maximal effect; on the % scale 0 is the no-effect control and ±100 the full control effect; nearly all actives have a fitted effect of over 55% in size
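ATXN2-luciferase reporter cells (luciferase flanked by upstream and downstream ATXN2 gene portions) were treated 24 h at 37 °C with compounds at up to 57 uM. SteadyGlo luminescence gave expression; GF-AFC fluorescence gave viability.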
S2 tox: viability counter-screen for ATXN expression inhibitors. Potency, µM (highest dose often 56.7 µM), most hits filed as cytotoxic. AID 651635. 400,000 compounds, 0.49% hits. S2 cells (HEK-293 line with an ATXN2-luciferase reporter) viability, CellTiter-Fluor protease fluorescence, 24 h; further: potency means the concentration at half of the fitted maximal effect; nearly all actives have a fitted effect of over 40% in size
MCF10A rereplic: induces DNA re-replication in MCF 10a normal breast cells; 350,000 compounds, 2.9% hits; MCF 10A DNA re-replication, Hoechst nuclear intensity, 48 h; AID 624296; Potency, µM (titrated, usually from 46.1 µM), inactives show at the top dose activity, positive = re-replication, hits mostly activators; further: potency means the concentration at half of the fitted maximal effect; % of control where 0% means no effect; nearly all actives have a fitted effect of over 50% in size
SW480 rereplic: induces DNA re-replication in SW480 colon adenocarcinoma cells. SW480 DNA re-replication, Hoechst DNA content imaging, 48 h. Potency, µM (highest dose often 46.1 µM), for inactives: at the top dose re-replication activation, usual class: activators. 340,000 compounds, 1.8% hits; further: potency means the concentration at half of the fitted maximal effect; % of control where 0% means no effect; nearly all actives have a fitted effect of over 55% in size
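Treated cells incubate 48 hr (37 C, 5% CO2), are stained 40 min with Hoechst, and nuclear fluorescence is enumerated; a rise in nuclei with high DNA signal marks re-replication.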
IL1B secr inh: blocks inflammasome-driven IL-1 beta release. THP-1 LPS/ATP IL-1B secretion, AlphaLISA, 16 h; hits give low values. 360,000 compounds, 4.7% hits. activity change, % at 57.5 µM. AID 743279; in the data active means activity change below about -50%; inconclusive means mostly about -30% to -49%; further: on the % scale 0 is the no-effect control and ±100 the full control effect
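Secreted IL-1B measured by AlphaLISA bead assay after 16 h compound exposure of THP-1 cells; compounds (final up to 57.5 uM) added 1 h before LPS (250 ng/mL) and ATP (1.25 mM) stimulation; lower signal means less secretion.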
PINK1 modulator: PINK1 expression modulation; Potency, µM (doses to about 76.6 µM), inactives show at the top dose activation (PINK1 increase), actives largely listed as activators; 410,000 compounds, 0.2% hits; PINK1 immunofluorescence, high-content cytometry, 24 h; AID 624263; active means well fitted activation curve with a large enough effect; inconclusive means small, poorly fitted or top-dose-only effect; cell line not stated here; further: potency means the concentration at half of the fitted maximal effect; % of control where 0% means no effect; nearly all actives have a fitted effect of over 65% in size
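Stable cell line, 250 cells/well, 12 h attachment; compounds pinned at 5 concentrations, 24 h; CCCP control. Fixed with nuclear dye, primary antibodies 12 h at 10 degrees C, secondary plus cell stain; laser-scanning cytometer read.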
* = called active by the depositor; [ ] = another dose, or the depositor's remark. Unless noted, the call rests on the fitted dose curve; in most records, active means well fitted curve in the direction sought with a large enough effect; inconclusive means small, poorly fitted or top-dose-only effect, or another doubt; inactive means no such curve, though single readings can be large; an effect the other way counts as inactive or inconclusive.

What do the screens show for `Cc1ccc(CN2C(=O)NC(Cc3c[nH]c4ccccc34)C2=O)cc1` (centres undefined)?
ATXN2 expr inh: -5.2%; S2 tox: inactive; MCF10A rereplic: -0.7%; SW480 rereplic: -6.5%; IL1B secr inh: 9.4; PINK1 modulator: 3.4%

What do the screens show for `O=c1c(N2CCN(c3cccc(Cl)c3)CC2)csc2ccc(Cl)cc12`?
PINK1 modulator: 1.4%

What do the screens show for `O=C1c2sc3nc4n(c(=O)c3c2CCC1Br)CCCCC4` (centres undefined)?
ATXN2 expr inh: 17.8%; S2 tox: inconclusive; MCF10A rereplic: 1.6%; SW480 rereplic: inconclusive; IL1B secr inh: -92.8*; PINK1 modulator: 1.9%

What do the screens show for `Cc1noc(Cn2c(=O)c3cc4c(cc3n(CC(=O)Nc3cccc(Cl)c3)c2=O)OCO4)n1`?
ATXN2 expr inh: 10.6%; S2 tox: inactive; PINK1 modulator: 0.6%

What do the screens show for `C=C1CCC[C@]2(C)C[C@H]3OC(=O)C(CN4CC(C)OC(C)C4)[C@H]3C[C@@H]12` (some centres undefined)?
ATXN2 expr inh: inconclusive; S2 tox: inactive; MCF10A rereplic: inconclusive; SW480 rereplic: inconclusive; IL1B secr inh: -71.4*; PINK1 modulator: -1.3%

Results for C=C1C(=O)[C@]23C[C@H]1CC[C@H]2[C@]1(C)[C@@H](OC(C)=O)CC[C@@](C)(C(=O)OC)[C@H]1C[C@@H]3OC(C)=O ?
ATXN2 expr inh: inconclusive; S2 tox: 31.6µM*; IL1B secr inh: -116.4*; PINK1 modulator: -0.9%

How did COc1ccc(CN(C)CC(=O)NC2CCCc3ccccc32)cc1OC (centres undefined) do in these assays?
ATXN2 expr inh: -26.0%; S2 tox: inactive; MCF10A rereplic: inconclusive; SW480 rereplic: 4.11µM*; IL1B secr inh: 38.9; PINK1 modulator: -1.2%

How did CCN(CC)CCNc1nc(-c2ccco2)c2c(c1C#N)CC(C)(C)OC2 do in these assays?
ATXN2 expr inh: -8.5%; S2 tox: inactive; MCF10A rereplic: 16.5%; SW480 rereplic: 11.7%; IL1B secr inh: -3.8; PINK1 modulator: -4.6%

Results for CNc1nc(NCc2ccccc2)c2sccc2n1 ?
ATXN2 expr inh: -13.4%; S2 tox: inactive; IL1B secr inh: -17.9; PINK1 modulator: 4.9%

Results for O=C(N/N=C/c1cnc(N2CCCCC2)s1)c1ccc(Cl)cc1 ?
S2 tox: inconclusive; MCF10A rereplic: -5.4%; SW480 rereplic: -31.4%; IL1B secr inh: 2.2; PINK1 modulator: 28.2µM*

What do the screens show for `O=C(Cn1c(-c2cccs2)cc2cc(Cl)ccc21)NCc1ccccc1`?
ATXN2 expr inh: -10.6%; S2 tox: inactive; PINK1 modulator: 6.0%

How did COc1ccc2c3c([nH]c2c1)C1CC2C(CC(O)C(OC)C2CO)CN1CC3 (centres undefined) do in these assays?
ATXN2 expr inh: 5.6%; S2 tox: inactive; MCF10A rereplic: -33.4%; SW480 rereplic: -19.2%; IL1B secr inh: 11.3; PINK1 modulator: 1.5%

Results for COc1ccccc1CNc1cc(-c2ccccc2)nc2nncn12 ?
ATXN2 expr inh: inconclusive; S2 tox: inconclusive; PINK1 modulator: 1.7%

What do the screens show for `O=C1C=C(Nc2ccccc2O)c2ccccc2C1=O`?
ATXN2 expr inh: 14.1µM*; S2 tox: inconclusive; MCF10A rereplic: inconclusive; SW480 rereplic: 6.51µM*; IL1B secr inh: -90.3*; PINK1 modulator: -3.4%

How did COc1ccc(S(=O)(=O)N2CCN(CC(=O)Nc3ccc(Cl)c(C(F)(F)F)c3)CC2)cc1 do in these assays?
ATXN2 expr inh: inconclusive; S2 tox: inactive; PINK1 modulator: 0.0%

How did COc1ccc(N(C)S(=O)(=O)c2cccc(C(=O)N3CCN(Cc4ccc5c(c4)OCO5)CC3)c2)cc1 do in these assays?
ATXN2 expr inh: -21.7%; S2 tox: inactive; MCF10A rereplic: inconclusive; SW480 rereplic: 2.2%; IL1B secr inh: -68.4*; PINK1 modulator: 0.9%

Results for O=C(CCNc1ccc(Cc2ccncc2)cc1)c1cccc([N+](=O)[O-])c1 ?
ATXN2 expr inh: -29.7%; S2 tox: inactive; MCF10A rereplic: inconclusive; SW480 rereplic: -0.6%; IL1B secr inh: -108.6*; PINK1 modulator: -1.7%

How did Nc1nsc2ccccc12 do in these assays?
ATXN2 expr inh: -28.1%; S2 tox: inactive; MCF10A rereplic: -30.3%; SW480 rereplic: inconclusive; IL1B secr inh: -99.2*

How did COc1ccc2c(-c3ccccc3)cc(N3CCOCC3)nc2c1 do in these assays?
ATXN2 expr inh: -9.4%; S2 tox: inactive; MCF10A rereplic: 20.6µM*; SW480 rereplic: 1.1%; IL1B secr inh: -10.3; PINK1 modulator: 0.6%

How did COc1ccccc1Nc1nc(-c2c(C)[nH]c3ccccc23)cs1 do in these assays?
ATXN2 expr inh: 9.5%; S2 tox: inactive; MCF10A rereplic: 5.8µM*; SW480 rereplic: 10.3µM*; IL1B secr inh: -0.9; PINK1 modulator: 13.9%

Results for Cc1cccc(-c2cc3nc4c(c(NCc5ccco5)n3n2)CCCC4)c1 ?
ATXN2 expr inh: -39.0%; S2 tox: inconclusive; MCF10A rereplic: 16.4µM*; SW480 rereplic: inconclusive; IL1B secr inh: -97.6*

How did Cc1cc(C(=O)NCc2nnc3n2CCN(Cc2ccc4c(c2)Cc2ccccc2-4)CC3)c(C)o1 do in these assays?
S2 tox: inconclusive; PINK1 modulator: 0.8%

How did O=C(Nc1cccc(C(=O)O)c1)/C(=C\c1ccc2c(c1)OCO2)NC(=O)c1ccco1 do in these assays?
ATXN2 expr inh: -21.0%; S2 tox: inactive; MCF10A rereplic: 0.581µM*; SW480 rereplic: -18.4%; IL1B secr inh: 2.1; PINK1 modulator: 1.7%

Results for CC(=O)NCCNc1nc(NCc2cccs2)nc2ccsc12 ?
ATXN2 expr inh: 13.8%; S2 tox: inactive; IL1B secr inh: 111.1; PINK1 modulator: 1.7%

How did CC(=O)Nc1cccc(N/C(N)=N/c2nc(C)cc(C)n2)c1 do in these assays?
ATXN2 expr inh: -12.1%; S2 tox: inactive; MCF10A rereplic: 32.7%; SW480 rereplic: -21.1%; IL1B secr inh: 35.4; PINK1 modulator: -1.3%

Results for COc1ccc(-n2nc(-c3ccc(C)cc3)c3cnc4cc(F)c(F)cc4c32)cc1 ?
ATXN2 expr inh: 1.4%; S2 tox: inactive; PINK1 modulator: 4.1%
